# Reference: paper PMC11062922 (Nature Chemical Biology, 2023)
# Read-outs that look alike come from different tables or passages of the source.
# Tested on: IRAK4
# Settings: read-out: apparent Kd, n = 1
substance,measurement,setting,value
Lestaurtinib,potency estimated from few doses,"compound concentrations:100 nM and 1000 nM (sheet 'Lestaurtinib' of Supplementary Table 1),run:Lestaurtinib_02443_R2,Plate:MR009",0.0922 µM
same,potency estimated from few doses,"compound concentrations:100 nM and 1000 nM (sheet 'Lestaurtinib' of Supplementary Table 1),run:Lestaurtinib_02443_R3,Plate:MR009",0.0989 µM
same,potency estimated from few doses,"compound concentrations:100 nM and 1000 nM (sheet 'Lestaurtinib' of Supplementary Table 1),run:Lestaurtinib_02473_R1,Plate:MR010",0.0798 µM
same,potency estimated from few doses,"compound concentrations:100 nM and 1000 nM (sheet 'Lestaurtinib' of Supplementary Table 1),run:Lestaurtinib_02473_R2,Plate:MR010",0.132 µM
same,potency estimated from few doses,"compound concentrations:100 nM and 1000 nM (sheet 'Lestaurtinib' of Supplementary Table 1),run:Lestaurtinib_02473_R3,Plate:MR010",0.0965 µM
same,potency estimated from few doses,"compound concentrations:100 nM and 1000 nM (sheet 'Lestaurtinib' of Supplementary Table 1),run:Lestaurtinib_02482_R1,Plate:MR011",0.0782 µM
same,potency estimated from few doses,"compound concentrations:100 nM and 1000 nM (sheet 'Lestaurtinib' of Supplementary Table 1),run:Lestaurtinib_02482_R2,Plate:MR011",0.18 µM
same,potency estimated from few doses,"compound concentrations:100 nM and 1000 nM (sheet 'Lestaurtinib' of Supplementary Table 1),run:Lestaurtinib_02482_R3,Plate:MR011",0.0997 µM
same,potency estimated from few doses,"compound concentrations:100 nM and 1000 nM (sheet 'Lestaurtinib' of Supplementary Table 1),run:Lestaurtinib_02496_R1,Plate:MR013",0.124 µM
same,potency estimated from few doses,"compound concentrations:100 nM and 1000 nM (sheet 'Lestaurtinib' of Supplementary Table 1),run:Lestaurtinib_02496_R2,Plate:MR013",0.146 µM
same,potency estimated from few doses,"compound concentrations:100 nM and 1000 nM (sheet 'Lestaurtinib' of Supplementary Table 1),run:Lestaurtinib_02496_R3,Plate:MR013",0.193 µM
same,potency estimated from few doses,"compound concentrations:100 nM and 1000 nM (sheet 'Lestaurtinib' of Supplementary Table 1),run:Lestaurtinib_02566_R1,Plate:MR014",0.142 µM
same,potency estimated from few doses,"compound concentrations:100 nM and 1000 nM (sheet 'Lestaurtinib' of Supplementary Table 1),run:Lestaurtinib_02566_R3,Plate:MR014",0.0808 µM
same,potency estimated from few doses,"compound concentrations:100 nM and 1000 nM (sheet 'Lestaurtinib' of Supplementary Table 1),run:Lestaurtinib_02577_R1,Plate:MR016",0.0886 µM
same,potency estimated from few doses,"compound concentrations:100 nM and 1000 nM (sheet 'Lestaurtinib' of Supplementary Table 1),run:Lestaurtinib_02577_R2,Plate:MR016",0.0975 µM
same,potency estimated from few doses,"compound concentrations:100 nM and 1000 nM (sheet 'Lestaurtinib' of Supplementary Table 1),run:Lestaurtinib_02577_R3,Plate:MR016",0.0638 µM
same,potency estimated from few doses,"compound concentrations:100 nM and 1000 nM (sheet 'Lestaurtinib' of Supplementary Table 1),run:Lestaurtinib_02601_R1,Plate:MR018",0.144 µM
same,potency estimated from few doses,"compound concentrations:100 nM and 1000 nM (sheet 'Lestaurtinib' of Supplementary Table 1),run:Lestaurtinib_02601_R2,Plate:MR018",0.142 µM
same,potency estimated from few doses,"compound concentrations:100 nM and 1000 nM (sheet 'Lestaurtinib' of Supplementary Table 1),run:Lestaurtinib_02606_R1,Plate:MR019",0.0885 µM
same,potency estimated from few doses,"compound concentrations:100 nM and 1000 nM (sheet 'Lestaurtinib' of Supplementary Table 1),run:Lestaurtinib_02624_R2,Plate:MR020",0.143 µM
same,potency estimated from few doses,"compound concentrations:100 nM and 1000 nM (sheet 'Lestaurtinib' of Supplementary Table 1),run:Lestaurtinib_02624_R3,Plate:MR020",0.124 µM
same,potency estimated from few doses,"compound concentrations:100 nM and 1000 nM (sheet 'Lestaurtinib' of Supplementary Table 1),run:Lestaurtinib_02724_R2,Plate:MR021",0.0993 µM
same,potency estimated from few doses,"compound concentrations:100 nM and 1000 nM (sheet 'Lestaurtinib' of Supplementary Table 1),run:Lestaurtinib_02741_R1,Plate:MR023",0.0896 µM
same,potency estimated from few doses,"compound concentrations:100 nM and 1000 nM (sheet 'Lestaurtinib' of Supplementary Table 1),run:Lestaurtinib_02741_R3,Plate:MR023",0.0713 µM
same,potency estimated from few doses,"compound concentrations:100 nM and 1000 nM (sheet 'Lestaurtinib' of Supplementary Table 1),run:Lestaurtinib_02748_R3,Plate:MR024",0.0809 µM
same,potency estimated from few doses,"compound concentrations:100 nM and 1000 nM (sheet 'Lestaurtinib' of Supplementary Table 1),run:Lestaurtinib_02752_R2,Plate:MR025",0.16 µM
same,potency estimated from few doses,"compound concentrations:100 nM and 1000 nM (sheet 'Lestaurtinib' of Supplementary Table 1),run:Lestaurtinib_02752_R3,Plate:MR025",0.0801 µM
same,potency estimated from few doses,"compound concentrations:100 nM and 1000 nM (sheet 'Lestaurtinib' of Supplementary Table 1),run:Lestaurtinib_02765_R2,Plate:MR026",0.0757 µM
same,potency estimated from few doses,"compound concentrations:100 nM and 1000 nM (sheet 'Lestaurtinib' of Supplementary Table 1),run:Lestaurtinib_02766_R2,Plate:MR027",0.146 µM
same,potency estimated from few doses,"compound concentrations:100 nM and 1000 nM (sheet 'Lestaurtinib' of Supplementary Table 1),run:Lestaurtinib_02766_R3,Plate:MR027",0.121 µM
same,potency estimated from few doses,"compound concentrations:100 nM and 1000 nM (sheet 'Lestaurtinib' of Supplementary Table 1),run:Lestaurtinib_02768_R1,Plate:MR028",0.136 µM
same,potency estimated from few doses,"compound concentrations:100 nM and 1000 nM (sheet 'Lestaurtinib' of Supplementary Table 1),run:Lestaurtinib_02768_R2,Plate:MR028",0.0978 µM
same,potency estimated from few doses,"compound concentrations:100 nM and 1000 nM (sheet 'Lestaurtinib' of Supplementary Table 1),run:Lestaurtinib_02795_R2,Plate:MR022",0.0941 µM
same,potency estimated from few doses,"compound concentrations:100 nM and 1000 nM (sheet 'Lestaurtinib' of Supplementary Table 1),run:Lestaurtinib_02795_R3,Plate:MR022",0.239 µM
same,potency estimated from few doses,"compound concentrations:100 nM and 1000 nM (sheet 'Lestaurtinib' of Supplementary Table 1),run:Lestaurtinib_02896_R1,Plate:MR030",0.113 µM
same,potency estimated from few doses,"compound concentrations:100 nM and 1000 nM (sheet 'Lestaurtinib' of Supplementary Table 1),run:Lestaurtinib_03172_R2,Plate:MR031",0.0662 µM
